From PubChem BioAssay
A selection: hits, their analogues and other compounds. The true share with any hit is near 3.4%.
APP 5'UTR act = activators of APP 5'UTR luciferase reporter, primary screen, SH-SY5Y cells | AID 1276, 2008 | activation, % at 2 µM | hit rate 1% among 190,000 | SH-SY5Y APP 5'UTR luciferase reporter, luminescence; zero percent = DMSO vehicle wells;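 active means activation above a set limit, based on mean plus 3 SD of controls, cut at about 140% in these data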
hgDAF12 agonist = H. glycines DAF-12 receptor agonists, primary screen, cell-based, luminescence, HEK293, GAL4 fusion, UAS-luciferase; Nuclear hormone receptor DAF-12 (Heterodera glycines), GAL4 fusion; HEK293 GAL4-hgDAF12 UAS-luciferase reporter, agonist luminescence; normalized to butyrate control; hit rate 1.8% among 370,000; activation, % at 6.8 µM; AID 687014, 2013;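 active means activation above a cutoff set at the mean of all screened compounds plus 3 SD, cut at about 10% in these data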
hcDAF-12 act = H. contortus DAF-12 nuclear receptor activators, primary screen, cell-based, luminescence, HEK293, lit1-tk-luc reporter. HEK293 hcDAF-12 lit1-tk-luc reporter; 0% DMSO, 100% Δ7-dafachronic acid. activation, % at 6.8 µM. hit rate 1.4% among 370,000;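 active means activation above the mean of all tested compounds plus 3 SD, cut at about 5.5% in these data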
ssDAF-12 act = S. stercoralis DAF-12 nuclear receptor activators, primary screen, cell-based, luminescence, HEK293, GRIP1 co-expression, lit1-tk-luc | Nuclear hormone receptor DAF-12 (Strongyloides stercoralis) | HEK293 ssDAF-12/GRIP1 lit1-tk-luc reporter; % of 3 µM dafachronic acid response | activation, % at 6.8 µM | hit rate 1% among 370,000;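 active means activation above the mean over all tested compounds plus 3 SD, cut at about 0.9% in these data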
NF-kB expr up = activators of NF-kB expression in neurons, primary screen, cell-based, HTS; human neuronal cells, NF-kB reporter expression; stronger effect = higher value; fold change at 12.5 µM; hit rate 1.6% among 190,000; AID 1239, 2008; in the data active means fold change above about 3.3
Hits are given with their value.

Screening O=C(O)CC/C(=N\NC(=O)c1ccccc1)c1cccs1 returned APP 5'UTR act inactive, hgDAF12 agonist 11, hcDAF-12 act inactive, ssDAF-12 act inactive and NF-kB expr up inactive.
Screening O=C(c1ccc(Cl)cc1)N1CCN(c2ccccn2)CC1 returned hgDAF12 agonist inactive, hcDAF-12 act inactive and ssDAF-12 act inactive.
For CC1=NN(C(N)=S)C(=O)C1N=Nc1cccc(Cl)c1 (stereo not drawn) the results were hgDAF12 agonist inactive, hcDAF-12 act 6.1 and ssDAF-12 act inactive.
`Cc1nccn1CC(=O)N/N=C/c1ccccc1O` gave hgDAF12 agonist inactive, hcDAF-12 act inactive and ssDAF-12 act inactive.
CCOC(=O)C1(C(=O)OCC)COC(=O)C1CN1Cc2cc3ccccc3nc2C1 (stereo not drawn) was read as hgDAF12 agonist inactive, hcDAF-12 act inactive and ssDAF-12 act 1.0.
Screening CCOC(=O)c1cc(-c2csc(Nc3ccccc3Cl)n2)on1 returned hgDAF12 agonist inactive, hcDAF-12 act inactive and ssDAF-12 act 1.5.
O=C1C=C[C@H]2CC[C@@H](O)[C@@H]1[C@@H]2Sc1ccccc1 was read as hgDAF12 agonist inactive, hcDAF-12 act inactive and ssDAF-12 act inactive.
CC(C)n1nnnc1C1c2ccccc2C(=O)N1CCOc1ccccc1 (stereo not drawn) was read as hgDAF12 agonist 12.5, hcDAF-12 act inactive and ssDAF-12 act inactive.
Screening O=C(O)c1cn(Cc2ccccn2)c(=O)c2ccccc12 returned APP 5'UTR act 152, hgDAF12 agonist inactive, hcDAF-12 act inactive, ssDAF-12 act inactive and NF-kB expr up inactive.
`CCOc1ccccc1C1C2=C(COC2=O)Nc2cc3c(cc21)OCO3` (stereo not drawn) gave APP 5'UTR act inactive, hgDAF12 agonist inactive, hcDAF-12 act inactive, ssDAF-12 act inactive and NF-kB expr up 3.34.
O=C(COc1ccccc1)NCC(=O)Nc1ccncc1 was read as hgDAF12 agonist 11, hcDAF-12 act inactive and ssDAF-12 act inactive.
`COc1ccc(OC)c(NC(=O)/C=C/c2ccccc2[N+](=O)[O-])c1` gave APP 5'UTR act inactive, hgDAF12 agonist inactive, hcDAF-12 act inactive, ssDAF-12 act inactive and NF-kB expr up inactive.
Screening COc1ccc(NC(=O)C2C(c3ccc4c(c3)OCO4)=Nc3ccccc3N2C(=O)c2cccc(C(F)(F)F)c2)cc1 (stereo not drawn) returned hgDAF12 agonist inactive, hcDAF-12 act inactive and ssDAF-12 act inactive.
`O=C(NC1CCCCN(Cc2ccc(Cl)cc2)C1=O)c1ccccc1` (stereo not drawn) gave hgDAF12 agonist inactive, hcDAF-12 act inactive and ssDAF-12 act inactive.
For COc1ccc(OC)c(S(=O)(=O)N2CCC(c3cn4ccccc4n3)CC2)c1 the results were hgDAF12 agonist inactive, hcDAF-12 act inactive and ssDAF-12 act inactive.
`Nc1c(C(=O)c2cccs2)oc2ccccc12` gave APP 5'UTR act inactive, hgDAF12 agonist inactive, hcDAF-12 act 6.1, ssDAF-12 act inactive and NF-kB expr up inactive.
`CC(C)(C)OC(=O)/C=C/[C@H](CCCCl)Sc1ccc(C(C)(C)C)cc1` gave hgDAF12 agonist inactive, hcDAF-12 act inactive and ssDAF-12 act inactive.
For C/C(=N\Nc1nccnc1Cl)c1ccc(O)c(C)c1 the results were hgDAF12 agonist 12, hcDAF-12 act inactive and ssDAF-12 act inactive.
Screening O=C(CCCCCN1C(=O)c2ccccc2C1=O)Nc1ccccc1 returned APP 5'UTR act inactive, hgDAF12 agonist inactive, hcDAF-12 act inactive, ssDAF-12 act inactive and NF-kB expr up inactive.
For CCOc1ccc(NC(=S)c2ccc3ccccc3n2)cc1 the results were hgDAF12 agonist inactive, hcDAF-12 act inactive and ssDAF-12 act 1.0.
Screening COc1ccc2c(CSc3nc4nc(C)cc(C)n4n3)cc(=O)oc2c1 returned APP 5'UTR act inactive, hgDAF12 agonist inactive, hcDAF-12 act inactive, ssDAF-12 act inactive and NF-kB expr up 4.2.
`COC(=O)[C@]12C[C@H](CC(=O)N3CCC(c4ccccc4)CC3)C(=O)N(Cc3ccco3)C1=C[C@H](C(C)(C)C)O[C@@H]2C` gave hgDAF12 agonist inactive, hcDAF-12 act inactive and ssDAF-12 act inactive.
CC(=O)Nc1ccc2nc(-c3ccc(Br)o3)[nH]c2c1 was read as APP 5'UTR act inactive, hgDAF12 agonist 11, hcDAF-12 act inactive, ssDAF-12 act inactive and NF-kB expr up inactive.
`COc1ccc(NC(=O)c2cc3ccccc3cc2OC)cc1OC` gave hgDAF12 agonist inactive, hcDAF-12 act inactive and ssDAF-12 act inactive.
`COCc1cc(C)nc2sc(C(=O)Nc3cccc(OC)c3)c(N)c12` gave hgDAF12 agonist 10, hcDAF-12 act inactive and ssDAF-12 act inactive.
COc1ccc(C(=O)Nc2ccccc2C(=O)N/N=C/c2cccc3ccccc23)cc1 was read as APP 5'UTR act inactive, hgDAF12 agonist inactive, hcDAF-12 act inactive, ssDAF-12 act inactive and NF-kB expr up 4.17.
Screening Cc1cccn2cc(CNc3ccccc3)nc12 returned APP 5'UTR act inactive, hgDAF12 agonist inactive, hcDAF-12 act inactive, ssDAF-12 act inactive and NF-kB expr up inactive.
Cc1[nH]n(-c2ccccc2)c(=O)c1C=NC1CCCCC1 was read as APP 5'UTR act inactive, hgDAF12 agonist inactive, hcDAF-12 act inactive, ssDAF-12 act inactive and NF-kB expr up 6.1.
NC(=O)c1ccc(N=Cc2c(O)ccc3ccccc23)cc1 was read as hgDAF12 agonist inactive, hcDAF-12 act inactive and ssDAF-12 act inactive.
`N#Cc1c(NCCCO)nc(NCc2ccccc2)c2c1CCN(Cc1ccccc1)C2` gave APP 5'UTR act inactive, hgDAF12 agonist inactive, hcDAF-12 act inactive, ssDAF-12 act inactive and NF-kB expr up 3.3.
`CC(Oc1ccccc1)C(=O)N=Nc1c(O)[nH]c2ccc(Br)cc12` (stereo not drawn) gave APP 5'UTR act inactive, hgDAF12 agonist inactive, hcDAF-12 act inactive, ssDAF-12 act 2.2 and NF-kB expr up inactive.
CCC(C)(C)C1CCC(=NNC(=O)c2ccoc2C)CC1 (stereo not drawn) was read as APP 5'UTR act 144, hgDAF12 agonist 18, hcDAF-12 act inactive, ssDAF-12 act inactive and NF-kB expr up inactive.
CN1CCN(S(=O)(=O)c2cccc(C(=O)Nc3sc4c(c3-c3nc5ccccc5[nH]3)CCCC4)c2)CC1 was read as APP 5'UTR act inactive, hgDAF12 agonist inactive, hcDAF-12 act 6.1, ssDAF-12 act inactive and NF-kB expr up inactive.
Screening C[C@H]1[C@@H](OC(=O)NCc2cccc(Cl)c2)CC[C@@]23CCCN2C(=O)CCC[C@@H]13 returned hgDAF12 agonist inactive, hcDAF-12 act inactive and ssDAF-12 act inactive.
